Assay [1] is described as follows: qHTS assay to identify aromatase inhibitors - cell viability counter screen (AID 743084;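 also: cells stimulated with testosterone during compound exposure; nearly all actives have a fitted effect of over 55% in size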). (In qHTS, concentration-response curves come from the screen itself.)
Assay [2] deals with Peroxisome proliferator-activated receptor gamma (Homo sapiens) (UniProt P37231). The assay can be described thus: qHTS assay to identify small molecule agonists of the peroxisome proliferator-activated receptor gamma (PPARg) signaling pathway (AID 743094; active = well fitted activation curve with a large enough effect in the signal ratio in the repeat runs, not every such curve was filed as active; the % refers to the signal ratio; also: potency is read from the fitted curve at half-maximal effect). The procedure, abridged:
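Following 5 h plating at 37C, PPARg-bla HEK293H cells receive compound or DMSO for 17 h; fluorescence intensity is recorded after LiveBLAzer B/G loading for 1 h at room temperature.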

Assay [3] can be described thus: qHTS assay for small molecule agonists of the antioxidant response element (ARE) signaling pathway (AID 743202; active = well fitted activation curve with a large enough effect in the signal ratio in the repeat runs, not every such curve was filed as active; the % refers to the signal ratio). In outline: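 Compounds delivered in DMSO to ARE-bla HepG2 cells (2,000 cells/well, pre-incubated 5 h) and left 16 h at 37 C. LiveBLAzer B/G FRET substrate then added for 2 h at RT before fluorescence reading.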
Assay [4] is described as follows: qHTS assay for small molecule agonists of the antioxidant response element (ARE) signaling pathway - cell viability counter screen (AID 743203; calls by dose curve; also: nearly all actives have a fitted effect of over 55% in size; also: potency is read from the fitted curve at half-maximal effect). In outline: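 Compounds in DMSO were pinned onto ARE-bla HepG2 cells plated 5 hrs earlier at 2,000 cells/well. Sixteen hours later at 37C/5% CO2, CellTiter-Glo was added and luminescence measured after 30 min at room temperature.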

Assay [5] is described as follows: qHTS assay for small molecule activators of the heat shock response signaling pathway - cell viability counter screen (AID 743209). Also: nearly all actives have a fitted effect of over 50% in size. In outline:
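Counter screen for cytotoxicity in HeLa HSE-bla reporter cells. Treatment was 5 h at 37 C; viability was detected by luminescent ATP assay (CellTiter-Glo) in the same wells as the beta-lactamase read.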

Assay [6] has as its target Peroxisome proliferator-activated receptor delta (Homo sapiens) (UniProt Q03181). The assay can be described thus: qHTS assay to identify small molecule agonists of the peroxisome proliferator-activated receptor delta (PPARd) signaling pathway (AID 743212; calls by dose curve). The procedure, abridged:
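A PPARd-bla HEK293H line with beta-lactamase under an Upstream Activator Sequence is treated with compounds at 37 C. Substrate loading for 2 h at room temperature precedes the fluorescence measurement.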

The nature of assay [7]: qHTS assay to identify small molecule antagonists of the peroxisome proliferator-activated receptor delta (PPARd) signaling pathway - cell viability counter screen (AID 743213). Also: nearly all actives have a fitted effect of over 50% in size. Also: potency is read from the fitted curve at half-maximal effect. The procedure, abridged: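 PPARd-bla HEK293H cells (3000/well) got compound plus 300 nM L165041 agonist for 17 h at 37 C. Viability in the same wells came from CellTiter-Glo luminescence after 30 min at room temperature.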

In assay [8] the target is Peroxisome proliferator-activated receptor delta (Homo sapiens) (UniProt Q03181). Put plainly: qHTS assay to identify small molecule antagonists of the peroxisome proliferator-activated receptor delta (PPARd) signaling pathway (AID 743215; active = well fitted inhibition curve with a large enough effect in the signal ratio in the repeat runs, not every such curve was filed as active; the % refers to the signal ratio;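 also: cells stimulated with agonist L165041 at 300 nM final during compound exposure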; also: potency is read from the fitted curve at half-maximal effect). In outline: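 With L165041 present at 300 nM final, compounds were incubated 17 h at 37 C on PPARd UAS-bla HEK293H cells. A FRET-based beta-lactamase substrate was then applied for 2 h at room temperature and fluorescence intensity recorded.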
Sequence of Peroxisome proliferator-activated receptor delta (Homo sapiens) (Q03181 whole entry, looked up): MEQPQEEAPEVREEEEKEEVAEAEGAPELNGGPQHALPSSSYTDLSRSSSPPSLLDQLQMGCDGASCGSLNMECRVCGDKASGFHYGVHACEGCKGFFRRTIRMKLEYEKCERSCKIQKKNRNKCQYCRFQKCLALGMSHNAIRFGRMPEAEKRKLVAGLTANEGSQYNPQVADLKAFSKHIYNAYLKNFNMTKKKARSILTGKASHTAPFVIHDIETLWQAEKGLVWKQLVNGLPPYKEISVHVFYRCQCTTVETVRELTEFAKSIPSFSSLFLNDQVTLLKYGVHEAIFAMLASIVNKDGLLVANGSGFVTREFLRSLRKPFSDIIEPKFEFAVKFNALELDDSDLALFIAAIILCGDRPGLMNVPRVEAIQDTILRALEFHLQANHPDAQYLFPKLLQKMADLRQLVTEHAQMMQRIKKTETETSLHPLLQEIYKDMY

Assay [9] deals with Bile acid receptor (Homo sapiens) (UniProt Q96RI1). Put plainly: qHTS assay to identify small molecule antagonists of the farnesoid-X-receptor (FXR) signaling pathway (AID 743217; active = well fitted inhibition curve with a large enough effect in the signal ratio in the repeat runs, not every such curve was filed as active; the % refers to the signal ratio). In outline: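 In this cell-based antagonist screen, inhibition of CDCA-driven (50 uM final) UAS-beta-lactamase expression in HEK 293T cells was measured by FRET fluorescence following 16 h compound exposure at 37 °C.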
Sequence of Bile acid receptor (Homo sapiens) (Q96RI1 whole entry, looked up): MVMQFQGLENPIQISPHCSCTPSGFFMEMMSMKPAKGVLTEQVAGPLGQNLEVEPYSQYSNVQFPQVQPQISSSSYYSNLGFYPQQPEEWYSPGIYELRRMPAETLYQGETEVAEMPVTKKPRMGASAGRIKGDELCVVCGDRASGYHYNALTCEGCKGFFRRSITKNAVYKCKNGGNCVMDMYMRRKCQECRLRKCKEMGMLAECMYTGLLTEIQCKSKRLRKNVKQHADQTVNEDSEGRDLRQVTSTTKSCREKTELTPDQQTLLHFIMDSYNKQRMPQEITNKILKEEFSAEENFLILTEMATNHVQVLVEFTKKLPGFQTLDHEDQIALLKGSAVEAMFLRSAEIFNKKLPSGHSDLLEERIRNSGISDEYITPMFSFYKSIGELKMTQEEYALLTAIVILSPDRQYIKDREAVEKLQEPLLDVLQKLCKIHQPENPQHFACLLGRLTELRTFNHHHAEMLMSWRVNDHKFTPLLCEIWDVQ

Assay [10] is described as follows: qHTS assay to identify small molecule agonists of the farnesoid-X-receptor (FXR) signaling pathway - cell viability counter screen (AID 743218). Also: nearly all actives have a fitted effect of over 45% in size. Also: potency is read from the fitted curve at half-maximal effect. In outline:
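After 16 h at 37 C with test compounds, FXR-bla HEK 293T cells were given LiveBLAzer B/G substrate for 2 h at RT and then CellTiter-Glo; luminescence was taken after 30 min.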

Assay [11] concerns the target Bile acid receptor (Homo sapiens) (UniProt Q96RI1). The assay can be described thus: qHTS assay to identify small molecule agonists of the farnesoid-X-receptor (FXR) signaling pathway (AID 743220; active = well fitted activation curve with a large enough effect in the signal ratio in the repeat runs, not every such curve was filed as active; the % refers to the signal ratio). In outline: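 Beta-lactamase reporter under UAS control in GeneBLAzer FXR HEK 293T cells (5000/well) measured with LiveBLAzer FRET substrate after 2 h at room temperature. Compound exposure lasted 16 h at 37C.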

Assay [12] in a line: qHTS assay to identify small molecule antagonists of the farnesoid-X-receptor (FXR) signaling pathway - cell viability counter screen (AID 743221; active = well fitted cell-killing curve with a large enough effect in the repeat runs, not every such curve was filed as active; also: nearly all actives have a fitted effect of over 50% in size). The procedure, abridged:
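CellTiter-Glo, 30 min RT, luminescence; same wells as the LiveBLAzer FRET read. Cells: FXR-UAS-bla HEK 293T. Treatment: compound with chenodeoxycholic acid 50 uM final, 16 h at 37 C.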

The target of assay [13] is Vitamin D3 receptor (Homo sapiens) (UniProt P11473). Put plainly: qHTS assay to identify small molecule agonists of the vitamin D receptor (VDR) signaling pathway (AID 743222; calls by dose curve). The procedure, abridged: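 VDR-bla cells were seeded, left 4 h, treated with compounds in DMSO for 16 h, incubated 2 h at RT with B/G FRET substrate, and read for fluorescence.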
Sequence of Vitamin D3 receptor (Homo sapiens) (P11473 whole entry, looked up): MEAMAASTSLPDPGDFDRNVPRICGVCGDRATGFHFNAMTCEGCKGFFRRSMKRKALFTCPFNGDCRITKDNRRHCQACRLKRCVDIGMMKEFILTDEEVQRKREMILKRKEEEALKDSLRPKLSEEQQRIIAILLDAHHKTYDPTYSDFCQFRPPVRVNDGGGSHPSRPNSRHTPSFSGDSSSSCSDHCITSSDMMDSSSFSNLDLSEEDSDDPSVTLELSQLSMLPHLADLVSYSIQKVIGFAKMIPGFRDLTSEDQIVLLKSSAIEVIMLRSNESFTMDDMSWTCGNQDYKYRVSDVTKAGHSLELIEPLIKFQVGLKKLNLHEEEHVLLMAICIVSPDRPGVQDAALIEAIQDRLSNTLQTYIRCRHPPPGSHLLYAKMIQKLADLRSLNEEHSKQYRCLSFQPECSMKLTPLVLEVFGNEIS
Assay [14] has the same target. Put plainly: qHTS assay to identify small molecule antagonists of the vitamin D receptor (VDR) signaling pathway (AID 743223; active = well fitted inhibition curve with a large enough effect in the signal ratio in the repeat runs, not every such curve was filed as active; the % refers to the signal ratio). In outline:
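After VDR-bla cells are plated and left 4 h at 37C, DMSO-dissolved compounds and 3 nM (final) calcitriol agonist are added. Incubation continues 16 h at 37C; FRET beta-lactamase substrate then develops 2 h at room temperature.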

Assay [15] concerns the target Aryl hydrocarbon receptor (Homo sapiens) (UniProt P35869). Put plainly: qHTS assay to identify small molecule that activate the aryl hydrocarbon receptor (AhR) signaling pathway (AID 743085).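 Also: HG2L7.5c1 human HepG2 liver cells with stably integrated DRE-driven firefly reporter; series mostly up to about 70 µM; nearly all actives have a fitted effect of over 15% in size.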 In outline:
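Reporter assay in engineered HepG2 line HG2L7.5c1, whose plasmid carries twenty dioxin responsive elements upstream of firefly luciferase. Treatment lasted 24 h at 37C; ONE-Glo luminescence gauged induction.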

Assay [16] can be described thus: qHTS assay to identify small molecule that activate the aryl hydrocarbon receptor (AhR) signaling pathway - cell viability counter screen (AID 743086). Also: nearly all actives have a fitted effect of over 45% in size. Also: potency is read from the fitted curve at half-maximal effect. The procedure, abridged: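 HepG2-AhR-luc (HG2L7.5c1) cells, 4000/well, were preincubated 5 h at 37C, exposed to compound in qHTS format for 24 hr at 37C, then given CellTiter-Fluor for 30 min; viability was read as fluorescence in the reporter wells.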

For assay [17], the target named is Peroxisome proliferator-activated receptor gamma (Homo sapiens) (UniProt P37231). The assay can be described thus: qHTS assay to identify small molecule antagonists of the peroxisome proliferator-activated receptor gamma (PPARg) signaling pathway (AID 743191; calls by dose curve; also: series mostly up to about 63 µM; nearly all actives have a fitted effect of over 30% in size). The procedure, abridged:
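GeneBLAzer PPARg UAS-bla HEK293H cells carrying a UAS-driven beta-lactamase reporter were plated at 3000 cells/well, preincubated 5 h at 37C, then given compound for 17 h at 37C; LiveBLAzer B/G FRET substrate was read after 1 h at room temperature.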

A short description of assay [18]: qHTS assay to identify small molecule antagonists of the peroxisome proliferator-activated receptor gamma (PPARg) signaling pathway - cell viability counter screen (AID 743194). Also: nearly all actives have a fitted effect of over 55% in size. The procedure, abridged:
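PPARg-UAS-bla HEK293H cells were plated, rested 5 h at 37 C, then treated with compounds plus rosiglitazone (50 nM final) for 17 h at 37 C; viability was then read by CellTiter-Glo luminescence after 30 min at room temperature.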

Assay [19] in a line: qHTS assay for small molecule activators of the heat shock response signaling pathway (AID 743210; active = well fitted activation curve with a large enough effect in the signal ratio in the repeat runs, with a control signal flat, not every such curve was filed as active; the % refers to the signal ratio;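 also: HeLa cells with beta-lactamase reporter driven by heat shock elements; series mostly up to about 63 µM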). In outline: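 Reporter gene assay: HeLa cells stably bearing an HSE-bla construct, compound treatment 5 h at 37 C, LiveBLAzer substrate 2.5 h at RT, fluorescence intensity.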
Assay [20] can be described thus: qHTS assay to identify small molecule agonists of the peroxisome proliferator-activated receptor delta (PPARd) signaling pathway - cell viability counter screen (AID 743211). Also: nearly all actives have a fitted effect of over 55% in size. Also: potency is read from the fitted curve at half-maximal effect. The procedure, abridged: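 Multiplexed format: after the 2 h room-temperature LiveBLAzer B/G FRET step, CellTiter-Glo was added to the same wells. Luminescence after 30 min gave cell viability; compound exposure was 17 h at 37C.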

The values below come from PubChem BioAssay (Tox21).

Records with an inconclusive call do not appear. A number with no mark means an inactive call. Calls of active or inactive are those of the source. Unless noted, calls follow the shape of the dose curve; as a rule, active = well fitted curve in the direction sought with a large enough effect in the repeat runs; inconclusive = weak or mixed curves; inactive = no such curve, though single readings can be large; an effect the other way counts as inactive or inconclusive.

Sequence of Aryl hydrocarbon receptor (Homo sapiens) (P35869 whole entry, looked up): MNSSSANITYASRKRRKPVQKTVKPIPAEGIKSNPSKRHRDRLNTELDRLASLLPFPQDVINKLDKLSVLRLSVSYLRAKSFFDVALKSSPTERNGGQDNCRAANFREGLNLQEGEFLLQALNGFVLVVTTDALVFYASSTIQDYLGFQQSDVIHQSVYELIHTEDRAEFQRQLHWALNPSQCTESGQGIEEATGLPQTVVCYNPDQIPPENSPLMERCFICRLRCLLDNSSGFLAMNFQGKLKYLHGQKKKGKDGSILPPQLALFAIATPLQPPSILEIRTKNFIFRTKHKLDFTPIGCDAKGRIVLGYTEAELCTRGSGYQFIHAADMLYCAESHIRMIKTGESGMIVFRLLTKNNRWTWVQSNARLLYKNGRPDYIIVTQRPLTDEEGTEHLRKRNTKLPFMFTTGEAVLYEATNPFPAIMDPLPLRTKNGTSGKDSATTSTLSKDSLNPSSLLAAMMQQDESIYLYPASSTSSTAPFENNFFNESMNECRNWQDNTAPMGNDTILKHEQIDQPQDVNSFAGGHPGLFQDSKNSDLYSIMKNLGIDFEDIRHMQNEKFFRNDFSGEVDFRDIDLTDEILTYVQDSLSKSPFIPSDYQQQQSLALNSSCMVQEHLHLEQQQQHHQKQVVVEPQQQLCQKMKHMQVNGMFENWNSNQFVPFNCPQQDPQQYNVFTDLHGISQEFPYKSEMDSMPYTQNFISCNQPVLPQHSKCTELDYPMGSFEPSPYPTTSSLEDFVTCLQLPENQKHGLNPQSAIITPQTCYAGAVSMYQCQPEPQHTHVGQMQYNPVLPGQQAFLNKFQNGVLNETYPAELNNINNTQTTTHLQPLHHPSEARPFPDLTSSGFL
Sequence of Peroxisome proliferator-activated receptor gamma (Homo sapiens) (P37231 whole entry, looked up): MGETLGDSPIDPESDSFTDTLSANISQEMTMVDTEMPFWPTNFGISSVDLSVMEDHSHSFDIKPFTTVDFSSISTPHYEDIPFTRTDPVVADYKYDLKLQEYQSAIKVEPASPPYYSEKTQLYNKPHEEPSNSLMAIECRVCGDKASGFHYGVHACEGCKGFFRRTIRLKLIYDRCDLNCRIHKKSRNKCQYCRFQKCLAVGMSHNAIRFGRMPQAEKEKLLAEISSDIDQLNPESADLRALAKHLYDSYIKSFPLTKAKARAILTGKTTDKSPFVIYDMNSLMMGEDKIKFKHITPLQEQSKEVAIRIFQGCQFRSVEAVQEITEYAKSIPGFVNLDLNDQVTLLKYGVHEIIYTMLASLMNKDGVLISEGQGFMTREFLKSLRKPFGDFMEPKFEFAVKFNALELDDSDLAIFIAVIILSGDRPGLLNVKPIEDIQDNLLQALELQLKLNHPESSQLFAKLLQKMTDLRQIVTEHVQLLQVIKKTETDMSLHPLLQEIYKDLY

For the compound `O=C(CS)Nc1ccccc1`, the Potency result in assay [1], in [2], in [3], in [4], in [5] and in assay [6] was “inactive” in each case. Also, the Potency result in [7], in assay [8], in assay [9], in assay [10], in assay [11] and in [12] was “inactive” throughout. In addition, in assay [13], the Potency result was “inactive”. Also, the compound was classed as inactive in assay [14].
On to `CCCOC(C(=O)OC1CCN(C)CC1)(c1ccccc1)c1ccccc1`, for which the Potency entry in [15], in assay [2], in assay [17], in [18], in assay [4] and in assay [5] was “inactive” throughout. The Potency result in [19], in assay [20], in assay [8] and in [13] was “inactive” throughout. In assay [16], the Potency is 29.8 µM (active).
For `C[Si](C)(CCCN)O[Si](C)(C)CCCN`, the Potency result in assay [1], in assay [16], in assay [2], in assay [4], in assay [5] and in assay [19] was “inactive” in each case. The Potency entry in assay [20], in assay [6] and in [8] was “inactive” each time. In addition, the compound was called inactive in assay [14].
Take `CCCCC1=NC2(CCCC2)C(=O)N1Cc1ccc(-c2ccccc2-c2nn[nH]n2)cc1`: the Potency result in assay [15], in assay [16], in assay [17], in [18], in assay [4] and in assay [5] was “inactive” each time. The Potency entry in [19], in assay [20], in [7], in [8], in assay [10] and in assay [11] was “inactive” throughout. In addition, the Potency result in [12] and in assay [13] was “inactive” in each case.
As for `O=C(O)C1(C(=O)Nc2ccc(Cl)cc2Cl)CC1`, the Potency result in [1], in assay [16], in [4], in assay [5], in assay [19] and in assay [11] was “inactive” each time. Besides, the Potency entry in assay [12] is “inactive”.
For `CCCCCCCCCCCCCCCCCCOS(=O)(=O)O`, the Potency entry in [15], in [16] and in assay [13] was “inactive” throughout. Moreover, the Potency in assay [4] was 61.1 µM (active); in assay [20], 49 µM (active); in [7], 54.9 µM (active); in [10], 34.7 µM (active). The result in [14] was inactive.
For the compound `Brc1c2ccccc2cc2ccccc12`, the Potency result in assay [1], in assay [16], in assay [18], in assay [5], in assay [20] and in assay [7] was “inactive” throughout. Besides, the Potency in [2] was 49.5 µM (active). The result in assay [14] was inactive.
Regarding `O=[N+]([O-])c1ccc(NCCO)c(OCCO)c1`, the Potency result in [15], in assay [2], in [17], in [18], in [3] and in assay [4] was “inactive” throughout. Moreover, the Potency result in assay [5], in assay [19], in [20], in assay [6], in assay [7] and in assay [8] was “inactive” in each case. The Potency entry in assay [10], in assay [11], in assay [12] and in assay [13] was “inactive” in each case. Further, the call in assay [14] was inactive.
As for `Clc1ccc2c(c1)CCc1cccnc1C2=C1CCNCC1`, the Potency entry in assay [15], in [17], in assay [6], in assay [11] and in assay [13] was “inactive” in each case. Besides, the Potency in assay [8] was 29.8 µM (active).
On to `Cc1nn(C)c(Oc2ccccc2)c1/C=N/OCc1ccc(C(=O)OC(C)(C)C)cc1`, for which the Potency entry in assay [15], in assay [16], in assay [2], in assay [18], in [5] and in assay [8] was “inactive” in each case. Also, the Potency entry in assay [10], in assay [11], in assay [12] and in assay [13] was “inactive” throughout.
As to `COc1ccc(C(=O)c2ccc(OC)cc2O)c(O)c1`, the Potency entry in assay [1], in assay [16], in [2], in [4], in assay [5] and in [19] was “inactive” in each case. Also, the Potency result in assay [20], in assay [6], in [10], in [12] and in assay [13] was “inactive” in each case. For the same compound, the call in [14] was inactive.
